This is an account of results in PubChem BioAssay (NCATS).

For assay [1], the target named is Voltage-gated inwardly rectifying potassium channel KCNH2 (Homo sapiens) (UniProt Q12809). The experiment in a line: qHTS Assay for Small Molecule Inhibitors of the Human hERG Channel Activity (AID 588834).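 Also: lower thallium flux fluorescence means stronger hERG block; nearly all actives have a fitted effect of over 50% in size.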 Also: potency is read from the fitted curve at half-maximal effect. The settings on record: U2OS BacMam hERG, FluxOR thallium flux fluorescence; series mostly up to 46.1 µM. An outline of the steps:
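U2OS cells BacMam-transduced with hERG, 2000 cells/well, compound ~10 min at 37 °C before stimulation buffer. FluxOR thallium flux fluorescence read kinetically on FDSS; decrease indicates block; AC50 from Hill fits.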
On the technique in general: In qHTS, concentration-response curves come from the screen itself.

The nature of assay [2]: qHTS assay for small molecule antagonists of retinoid X receptor alpha signaling (AID 588546; active = well fitted inhibition curve with a large enough effect in the signal ratio, with a control signal flat, not every such curve was filed as active; the % refers to the signal ratio; also: potency is read from the fitted curve at half-maximal effect;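 as to max response: cells stimulated with 9-cis-retinoic acid as agonist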). The settings on record: HEK293T RXRa-UAS-bla, beta-lactamase ratio, antagonist mode; measured here: W530 green channel, cytotoxicity proxy. An outline of the steps: (§1)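 Beta-lactamase reporter inhibition, read as CCF4 fluorescence ratio (ex 405, em 460/530 nm) after 2 h at RT. HEK293T UAS-bla cells, 2500/well, were stimulated with 9-cis-RA at 500 or 100 nM final alongside test compound for 18 h at 37 C.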

The target in assay [3] is Retinoic acid receptor RXR-alpha (Homo sapiens) (UniProt P19793). Described as above. The settings on record: HEK293T RXRa-UAS-bla, beta-lactamase ratio, antagonist mode. An outline of the steps:
as §1

Assay [4] in a line: S16 Schwann cell viability assay (CellTiter-Glo assay) (AID 624031). Also: nearly all actives have a fitted effect of over 70% in size. Also: potency is read from the fitted curve at half-maximal effect. To be noted: S16 rat Schwann cells viability, 24 h; series mostly up to 57.5 µM. In a few lines: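 This viability control uses native rat S16 Schwann cells grown in DMEM plus 10% FBS. After a 24 h compound treatment at 37 °C, CellTiter-Glo luminescence reports ATP content, scaled against DMSO-treated and cell-free wells.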

Assay [5] in a line: S16 Schwann cell PMP22 intronic element firefly luciferase assay (AID 624032). Also: nearly all actives have a fitted effect of over 30% in size. Also: potency is read from the fitted curve at half-maximal effect. The settings on record: S16 rat Schwann cells, PMP22 element FLuc, 24 h; series mostly up to 57.5 µM. An outline of the steps:
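Luciferase reporter of PMP22 intronic-element expression in stably transfected S16 rat Schwann cells, read by ONE-Glo luminescence after 24 h compound exposure at 37 C. Activity scaled between DMSO (0%) and positive-control PTC124; concentration-effect curves quality-classified.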

Assay [6] concerns the target Vitamin D3 receptor (Homo sapiens) (UniProt P11473). The experiment in a line: qHTS assay for small molecule antagonists of vitamin D receptor signaling (AID 588541; calls by dose curve;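 also: receptor activated by calcitriol during compound treatment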). To be noted: HEK293T VDR-UAS-bla, beta-lactamase ratio, antagonist mode; series mostly up to 76.7 µM. In a few lines:
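Antagonist-mode beta-lactamase reporter assay: HEK293T VDR-UAS-bla cells were exposed to titrated compound alongside 1-alpha,25-dihydroxyvitamin D3 at 3 nM final for 16 h. Values were normalized to the 50 nM agonist control and DMSO basal, with IC50 and efficacy from Hill equation fits.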

For assay [7] the target is unchanged. The assay is described as follows: qHTS assay for small molecule agonists of vitamin D receptor signaling (AID 588543; calls by dose curve). To be noted: HEK293T VDR-UAS-bla, beta-lactamase ratio, 16 h; series mostly up to 76.8 µM. An outline of the steps: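 VDR-UAS-bla HEK293T cells, 2000/well, 2% charcoal-stripped FBS; compound titration 16 h at 37 C; CCF4 beta-lactamase ratio read. Normalized to 50 nM 1-alpha,25-dihydroxyvitamin D3 (100%) and DMSO; Hill fit gives EC50, efficacy.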

The nature of assay [8]: qHTS assay for small molecule agonists of retinoid X receptor alpha signaling (AID 588544; calls by dose curve). To be noted: HEK293T RXRa-UAS-bla, beta-lactamase reporter, 18 h; 530 nm emission.
Assay [9] addresses Retinoic acid receptor RXR-alpha (Homo sapiens) (UniProt P19793). The assay is described as above. To be noted: HEK293T RXRa-UAS-bla, beta-lactamase reporter, 18 h; series mostly up to 76.7 µM.
In assay [10] the target is Thyroid hormone receptor beta (Homo sapiens) (UniProt P10828). The experiment in a line: qHTS assay for small molecule agonists of thyroid hormone receptor beta signaling (AID 588545; calls by dose curve). The settings on record: TR-UAS-bla GripTite HEK 293, beta-lactamase ratio, agonist mode, 18 h, percent of T3 response, DMSO as zero; series mostly up to 76.7 µM. In a few lines:
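TR-UAS-bla-GripTite HEK 293 cells in medium with 2% charcoal/dextran FBS, 0.1 mM NEAA and 1 mM sodium pyruvate were treated with titrated compounds for 18 hrs at 37 C. Beta-lactamase reporter was read with CCF4 dye (ex 405, em 460/530 nm); EC50 from Hill fits.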

Assay [11] has the same target. The assay is described as follows: qHTS assay for small molecule antagonists of thyroid hormone receptor beta signaling (AID 588547; active = well fitted inhibition curve with a large enough effect in the signal ratio, with a control signal flat, not every such curve was filed as active; the % refers to the signal ratio;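 also: cells stimulated with 0.4 nM T3 agonist during compound exposure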). To be noted: TR-UAS-bla HEK293, beta-lactamase ratio, antagonist mode, 18 h. An outline of the steps:
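Inhibition of T3-driven (0.4nM final) beta-lactamase reporter activity was measured over 0.59 nM to 92 uM compound after 18 h at 37 C. The cells were GripTite HEK293 TR-UAS-bla in charcoal/dextran-stripped serum, with CCF4 ratio read-out and IC50 from Hill fits.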

In assay [12] the target is Luciferin 4-monooxygenase (Photinus pyralis) (UniProt P08659). The experiment in a line: Biochemical firefly luciferase enzyme assay for NPC (AID 624030).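 Also: purified P. pyralis luciferase at 10 nM with luciferin and ATP substrate; nearly all actives have a fitted effect of over 70% in size.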 To be noted: purified P. pyralis luciferase, luminescence, 5 min; series mostly up to 58.6 µM. An outline of the steps: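 Direct inhibition of firefly luciferase enzyme (10 nM final, 50 mM Tris Acetate) assessed by luminescence within 5 minutes. Percent activity scaled between DMSO and PTC124 positive control, with concentration-effect curves classified by fit quality and response.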

A short description of assay [13]: S16 Schwann cell PMP22 intronic element beta-lactamase assay (AID 624044; calls by dose curve; also: nearly all actives have a fitted effect of over 15% in size). The settings on record: S16 rat Schwann cells, PMP22 element beta-lactamase FRET, 24 h; series mostly up to 38.3 µM. In a few lines:
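Rat S16 Schwann cells with beta-Lac driven by a PMP22 intronic element, compound-treated 24 h at 37 °C. LiveBLAzer FRET B/G read: 460 nm normalized to potassium clavulanate vs DMSO; 535 nm FRET as viability; concentration-effect curves classified.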

SMILES strings stand for the structures. “And” between values parts separate entries of the source, which are not always exact repeats. Equal values may be shown once. Records with an inconclusive call do not appear. Where a call stands in place of a potency, no number is given. The source made the active and inactive calls. Unless noted, calls follow the shape of the dose curve; as a rule, active = well fitted curve in the direction sought with a large enough effect; inconclusive = small, poorly fitted or top-dose-only effect, or another doubt; inactive = no such curve, though single readings can be large; an effect the other way counts as inactive or inconclusive.

Sequence of Vitamin D3 receptor (Homo sapiens) (P11473 whole entry, looked up): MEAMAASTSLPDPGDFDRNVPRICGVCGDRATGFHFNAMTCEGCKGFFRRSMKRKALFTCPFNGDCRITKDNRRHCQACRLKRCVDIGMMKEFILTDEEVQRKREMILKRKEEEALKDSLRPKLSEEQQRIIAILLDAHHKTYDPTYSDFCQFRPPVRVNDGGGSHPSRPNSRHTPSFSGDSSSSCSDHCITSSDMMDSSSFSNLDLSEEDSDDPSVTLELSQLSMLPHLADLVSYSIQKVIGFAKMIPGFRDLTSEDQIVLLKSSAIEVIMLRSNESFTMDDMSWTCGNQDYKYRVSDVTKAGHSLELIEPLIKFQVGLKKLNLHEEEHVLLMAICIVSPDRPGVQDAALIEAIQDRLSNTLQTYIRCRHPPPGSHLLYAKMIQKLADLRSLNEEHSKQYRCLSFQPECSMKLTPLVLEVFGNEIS
Sequence of Thyroid hormone receptor beta (Homo sapiens) (P10828 whole entry, looked up): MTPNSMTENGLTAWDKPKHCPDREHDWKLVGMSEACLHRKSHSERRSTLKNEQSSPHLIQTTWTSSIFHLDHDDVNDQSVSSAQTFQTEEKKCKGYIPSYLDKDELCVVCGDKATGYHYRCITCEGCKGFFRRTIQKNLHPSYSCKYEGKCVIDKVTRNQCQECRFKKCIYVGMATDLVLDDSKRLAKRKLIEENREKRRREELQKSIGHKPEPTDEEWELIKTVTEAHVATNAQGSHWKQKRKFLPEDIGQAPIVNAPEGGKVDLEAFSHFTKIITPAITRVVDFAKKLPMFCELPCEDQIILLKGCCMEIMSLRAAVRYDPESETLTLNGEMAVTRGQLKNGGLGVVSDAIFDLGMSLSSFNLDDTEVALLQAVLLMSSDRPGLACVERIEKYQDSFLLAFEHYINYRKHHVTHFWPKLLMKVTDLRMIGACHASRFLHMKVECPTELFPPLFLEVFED
Sequence of Retinoic acid receptor RXR-alpha (Homo sapiens) (P19793 whole entry, looked up): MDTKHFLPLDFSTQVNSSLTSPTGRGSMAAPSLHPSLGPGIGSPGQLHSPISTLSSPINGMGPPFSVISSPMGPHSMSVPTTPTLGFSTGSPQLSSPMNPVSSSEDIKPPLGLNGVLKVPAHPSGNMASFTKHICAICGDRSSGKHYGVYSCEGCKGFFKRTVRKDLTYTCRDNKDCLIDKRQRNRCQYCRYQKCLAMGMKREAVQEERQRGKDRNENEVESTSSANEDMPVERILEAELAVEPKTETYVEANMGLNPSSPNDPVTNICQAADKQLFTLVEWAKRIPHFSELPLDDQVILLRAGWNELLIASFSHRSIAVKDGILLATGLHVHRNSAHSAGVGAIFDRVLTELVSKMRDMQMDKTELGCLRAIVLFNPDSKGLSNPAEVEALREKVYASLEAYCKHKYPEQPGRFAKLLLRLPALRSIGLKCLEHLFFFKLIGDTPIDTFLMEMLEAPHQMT
Sequence of Voltage-gated inwardly rectifying potassium channel KCNH2 (Homo sapiens) (Q12809 whole entry, looked up): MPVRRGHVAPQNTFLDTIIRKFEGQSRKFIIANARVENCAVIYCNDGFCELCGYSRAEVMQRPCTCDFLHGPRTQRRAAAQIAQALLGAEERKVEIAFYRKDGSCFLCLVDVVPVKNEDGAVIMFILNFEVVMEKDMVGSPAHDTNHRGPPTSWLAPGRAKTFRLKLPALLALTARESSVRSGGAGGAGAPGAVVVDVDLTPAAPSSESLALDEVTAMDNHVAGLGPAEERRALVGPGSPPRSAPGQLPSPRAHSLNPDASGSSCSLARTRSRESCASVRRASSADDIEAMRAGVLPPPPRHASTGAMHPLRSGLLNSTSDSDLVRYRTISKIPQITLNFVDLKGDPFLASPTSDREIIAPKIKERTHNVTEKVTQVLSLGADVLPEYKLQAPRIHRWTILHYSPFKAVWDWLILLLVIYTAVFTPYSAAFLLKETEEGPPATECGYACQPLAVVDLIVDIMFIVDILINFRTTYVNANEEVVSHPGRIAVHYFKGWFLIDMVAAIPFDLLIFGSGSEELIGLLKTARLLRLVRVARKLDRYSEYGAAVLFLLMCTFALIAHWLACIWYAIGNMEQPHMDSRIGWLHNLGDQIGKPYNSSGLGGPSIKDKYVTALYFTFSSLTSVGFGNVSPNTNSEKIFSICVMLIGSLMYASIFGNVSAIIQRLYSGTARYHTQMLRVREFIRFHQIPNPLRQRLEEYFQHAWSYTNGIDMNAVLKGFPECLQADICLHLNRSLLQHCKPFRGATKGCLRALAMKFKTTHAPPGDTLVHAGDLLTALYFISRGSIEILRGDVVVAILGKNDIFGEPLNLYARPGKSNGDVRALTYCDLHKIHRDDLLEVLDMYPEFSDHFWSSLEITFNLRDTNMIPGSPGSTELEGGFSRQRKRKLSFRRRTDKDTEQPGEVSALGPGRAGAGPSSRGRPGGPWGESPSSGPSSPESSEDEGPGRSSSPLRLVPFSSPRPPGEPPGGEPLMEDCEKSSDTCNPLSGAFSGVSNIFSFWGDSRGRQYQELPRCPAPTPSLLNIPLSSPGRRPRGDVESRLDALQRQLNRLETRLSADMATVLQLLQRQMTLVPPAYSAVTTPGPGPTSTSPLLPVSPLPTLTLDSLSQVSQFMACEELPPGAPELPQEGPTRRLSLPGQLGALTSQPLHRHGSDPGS
Sequence of Luciferin 4-monooxygenase (Photinus pyralis) (P08659 whole entry, looked up): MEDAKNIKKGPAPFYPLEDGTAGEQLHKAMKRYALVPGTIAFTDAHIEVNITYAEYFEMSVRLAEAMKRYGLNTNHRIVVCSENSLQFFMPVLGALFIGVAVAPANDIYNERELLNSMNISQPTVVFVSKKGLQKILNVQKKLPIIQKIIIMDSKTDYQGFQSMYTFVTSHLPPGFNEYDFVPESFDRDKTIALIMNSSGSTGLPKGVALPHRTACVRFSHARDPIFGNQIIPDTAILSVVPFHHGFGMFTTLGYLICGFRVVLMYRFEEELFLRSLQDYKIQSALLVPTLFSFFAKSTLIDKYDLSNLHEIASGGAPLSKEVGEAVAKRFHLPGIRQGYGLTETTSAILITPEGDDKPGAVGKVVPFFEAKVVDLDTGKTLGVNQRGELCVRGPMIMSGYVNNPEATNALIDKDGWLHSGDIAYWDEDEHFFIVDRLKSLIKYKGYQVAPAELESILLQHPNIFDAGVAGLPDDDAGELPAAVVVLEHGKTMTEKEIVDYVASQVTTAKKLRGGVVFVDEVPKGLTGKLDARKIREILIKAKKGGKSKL

Consider `CNc1ccc(C(=O)CC(O)CCC(C)C2OC(=O)CC(O)CC(=O)CC(O)CC(O)CC(O)CC(O)CC3(O)CC(O)C(C(=O)OC)C(CC(O[C@@H]4O[C@H](C)[C@@H](O)[C@H](N)[C@@H]4O)/C=C/C=C/C=C/C=C/C=C/C=C/C=C/C2C)O3)cc1` (stereo not given in full), for which, in [1], the Potency result was “inactive”.
For the molecule `CC(=O)O[C@H]1CC[C@@]2(C)C(=CC[C@@H]3[C@@H]2CC[C@]2(C)C(=O)CC[C@@H]32)C1`, in assay [1], the Potency entry is “inactive”.
Same read-out and setting: in the case of `COc1cc2c(cc1OC)[C@@]13CCN4CC5=CCO[C@H]6CC(=O)N2[C@H]1[C@H]6[C@H]5C[C@H]43` it was “inactive”; in that of `Cc1cccc(C(C)c2cnc[nH]2)c1C` (stereo not given), “inactive”.
With `C[CH2][Hg][S]c1ccccc1C(=O)O`, the max response in [2] is -29.7%. Moreover, the Potency is 2.24 µM (active) in assay [3], 1.28 µM (active) in assay [4] and 721 nM (active) in assay [5]. For the same molecule, the Potency result in assay [1] was “inactive”.
In the case of `OC[C@@H](O)[C@H]1O[C@@H]2O[C@H](C(Cl)(Cl)Cl)O[C@@H]2[C@H]1O`, in assay [1], the Potency entry is “inactive”.
Consider `C[N+]1(C)[C@@H]2CC(OC(=O)[C@H](CO)c3ccccc3)C[C@H]1[C@H]1O[C@@H]12` (stereo not given in full), for which, in [1], the Potency entry is “inactive”.
On the same count and under the same terms, in the case of `C[C@@H](CO)NC(=O)[C@@H]1C=C2c3cccc4[nH]cc(c34)C[C@H]2N(C)C1` it was “inactive”; in that of `CC(=O)OCC(=O)[C@H]1CC[C@H]2[C@@H]3CC[C@H]4C[C@H](O)CC[C@]4(C)[C@H]3C(=O)C[C@]12C`, “inactive”.
The same measure, in the same setting: in the case of `C[C@H]1CC[C@]2(NC1)O[C@H]1C[C@H]3[C@@H]4CC[C@H]5C[C@@H](O)CC[C@]5(C)[C@H]4CC[C@]3(C)[C@H]1[C@@H]2C` it was “inactive”.
Still for that read-out and setting: in the case of `CN(C)CCCCCCN(C)C` (tested in a mixture with another compound) it was “inactive”.
For the molecule `N#CC(C#N)=Cc1cc(O)c(O)c(O)c1`, in assay [1], the Potency result is “inactive”.
Still for that read-out and setting: in the case of `CCN(CC)c1ncnc2c1ncn2[C@@H]1O[C@H](COP(=O)(O)OP(=O)(O)C(Br)(Br)P(=O)(O)O)[C@@H](O)[C@H]1O` it was “inactive”.
Regarding `CCOP(=O)(OCC)O/C(=C/Cl)c1ccc(Cl)cc1Cl`, the Potency result in assay [6], in [9], in assay [1], in assay [12] and in assay [4] was “inactive” throughout. Besides, the outcome in assay [7] and in [10] was inactive. Moreover, the max response was 10.8% in assay [8]; 4.06% and 8.46% in assay [2]; -33.2% (inactive) and -25.5% (inactive) in assay [3]. Besides, in [11], the activity change % (negative = inhibition) was -5.99% (inactive).
For the molecule `C[C@]12CC[C@H]3[C@@H](CC[C@@]45O[C@@H]4C(O)=C(C#N)C[C@]35C)[C@@H]1CC[C@@H]2O`, in [1], the Potency result is “inactive”.
On the same count and under the same terms, in the case of `COc1ccc(OC)c([C@@H](O)[C@H](C)N)c1` it was “inactive”.
Still for that read-out and setting: in the case of `[H+].[H+].[Hg+2].[O-]B([O-])[O-].[c-]1ccccc1` it was 10 µM (active).
Still for that read-out and setting: in the case of `CC(C)(O)[C@@H]1[C@H]2OC(=O)[C@@H]1[C@]1(O)C[C@H]3O[C@]34C(=O)O[C@H]2[C@]14C` it was “inactive”.
Consider `CN1[C@H]2CC[C@@H]1[C@@H](C(=O)O)[C@@H](OC(=O)c1ccccc1)C2`, for which the Potency entry in [1] was “inactive”.
The same measure, in the same setting: in the case of `CO[C@H]1[C@@H](O)C[C@H](O[C@H]2[C@@H](O)C[C@H](O[C@H]3[C@@H](O)C[C@H](O[C@H]4CC[C@@]5(C)[C@H](CC[C@@H]6[C@@H]5C[C@@H](O)[C@]5(C)[C@@H](C7=CC(=O)OC7)CC[C@]65O)C4)O[C@@H]3C)O[C@@H]2C)O[C@@H]1C` it was “inactive”.
For `CC(C)Nc1ccc(Nc2ccccc2)cc1`, the outcome in assay [7] and in [10] was inactive.
As to `O=Cc1ccco1`, the Potency entry in assay [6], in assay [9], in assay [1], in [4], in [5] and in assay [13] was “inactive” each time. The result in assay [7] and in assay [10] was inactive. Also, the results for the max response in assay [8], in assay [2] and in assay [3] were -14.8%, 9.13% and -1.1% (inactive), respectively. Also, the activity change % (negative = inhibition) in assay [11] is -3.01% (inactive).
For `C[C@]12CC[C@H]3[C@@H](CCC4=C(O)C(=O)CC[C@@H]43)[C@@H]1CC[C@@H]2OC(=O)CCC1CCCC1`, the Potency result in assay [1] is “inactive”.
Still for that read-out and setting: in the case of `CCCCC[C@@H](O)C1C(=O)OC(C)[C@H](O)/C=C/C=C/C=C/C=C/C=C(\C)C(O)C(O)C(O)C[C@H](O)C[C@H](O)C[C@H](O)C[C@H](O)C[C@@H]1O` (stereo not given in full) it was “inactive”; in that of `C[C@]12CC[C@H](O)C[C@H]1CC[C@@H]1[C@@H]2CC[C@]2(C)[C@@H](c3ccc(=O)oc3)C[C@H]3O[C@]132`, “inactive”; in that of `C=C[C@H]1CN2CC[C@H]1C[C@@H]2[C@@H](O)c1ccnc2ccccc12`, 14.1 µM (active).
The same measure, in the same setting: in the case of `C[C@@H](Cc1ccccc1)N(C)C` it was “inactive”.
With `CCC(=O)O[C@]1(c2ccccc2)CCN(C)C[C@H]1C`, the Potency entry in assay [1] was “inactive”.
Same read-out and setting: in the case of `CC(=O)O[C@H]1C[C@H](O[C@H]2[C@@H](O)C[C@H](O[C@H]3[C@@H](O)C[C@H](OC4CC[C@@]5(C)[C@H](CC[C@@H]6[C@@H]5CC[C@]5(C)[C@@H](C7=CC(=O)OC7)CC[C@]65O)C4)O[C@@H]3C)O[C@@H]2C)O[C@H](C)[C@H]1O[C@@H]1O[C@H](CO)[C@@H](O)[C@H](O)[C@H]1O` (stereo not given in full) it was “inactive”.
